Bioassay records deposited in PubChem by several laboratories.
IDE inh – inhibitors of human insulin-degrading enzyme in cells. P14735. HEK cells, FAbetaB cleavage, fluorescence polarization. inhibition, % at 5.59 µM. 0.41% of 320,000 active. AID 434962;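 active = percent inhibition above the average of all tested compounds plus 3 SD, set per screening campaign, cut at about 16% in these data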;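 note: IDE supplied by intact live HEK cells; FP after avidin binding of uncleaved biotin substrate so inhibition keeps polarization high; 0% = DMSO wells and 100% = 60 µM reference IDE inhibitor Ii1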
TMEM16A inh – blocks the mouse calcium-activated chloride channel TMEM16A; Q8BHY3; HEK293 TMEM16A/YFP iodide influx fluorescence, ionomycin; normalized B-score (activity score, 25-100; higher = stronger inhibition) at 10 µM; 1.2% of 310,000 active;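 active = ratio plate-corrected score three or more library SD toward inhibition, starting fluorescence score within five deviations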;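 note: score derived from kinetic fluorescence span divided by baseline fluorescence per well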
IDE cell activ – IDE (human) activation, cell-based | P14735 | activation, % at 5.96 µM | HEK cells, FAbeta-B cleavage, fluorescence polarization; 0% vehicle, 100% cell-free pure enzyme wells | 0.073% of 340,000 active;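 active = activation above the mean of all tested compounds plus 3 SD, set per screening campaign, cut at about 17% in these data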
CHT inh – inhibitors of human choline transporter CHT. B-score at 10 µM. AID 488975. 0.86% of 310,000 active. CHT-expressing cells, membrane potential dye, choline response; hits give low values. Q9GZV3;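 active = B-score over 3 SD under the library average, and starting fluorescence ratio not unusually high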;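 note: choline stimulus applied at its EC90 after an EC20 pre-addition; B-score computed on integrated fluorescence ratio after choline addition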
Target sequence (Q9GZV3 whole entry, looked up): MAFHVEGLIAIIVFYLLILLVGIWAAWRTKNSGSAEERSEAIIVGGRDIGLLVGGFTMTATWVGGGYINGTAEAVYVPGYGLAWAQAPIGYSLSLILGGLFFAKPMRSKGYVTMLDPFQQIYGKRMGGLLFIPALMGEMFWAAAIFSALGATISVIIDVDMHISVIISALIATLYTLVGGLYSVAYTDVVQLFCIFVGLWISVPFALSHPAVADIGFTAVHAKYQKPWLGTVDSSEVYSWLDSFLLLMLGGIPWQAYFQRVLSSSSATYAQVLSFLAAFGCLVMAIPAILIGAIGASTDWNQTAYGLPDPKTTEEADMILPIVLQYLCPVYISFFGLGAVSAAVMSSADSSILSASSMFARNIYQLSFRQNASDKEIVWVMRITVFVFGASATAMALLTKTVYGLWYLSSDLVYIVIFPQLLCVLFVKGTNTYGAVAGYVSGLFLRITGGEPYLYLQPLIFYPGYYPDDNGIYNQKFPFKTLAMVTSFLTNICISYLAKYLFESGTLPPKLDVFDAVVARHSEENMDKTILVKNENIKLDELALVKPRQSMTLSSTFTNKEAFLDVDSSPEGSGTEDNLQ
CHT allo act – allosterically activates the human high affinity choline transporter; Q9GZV3; CHT-expressing cells, membrane potential dye, choline EC20; hits give high values; LV-AA mutant CHT in HEK293 cells; B-score at 10 µM; 0.49% of 310,000 active;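 active = initial fluorescence not abnormally high and integrated response B-score, plate-corrected, over 3 SD above library mean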
ANO1 activ – activates or potentiates the mouse TMEM16A chloride channel; HEK293 TMEM16A/YFP-H148Q/I152L, iodide quench fluorescence; hits give low values; B-score at 10 µM; 0.3% of 340,000 active;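 active = fluorescence-ratio B-score plate-corrected deviation score at least 3 library SD below zero, with starting fluorescence score within 5 deviations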;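 note: channel opened by trigger with iodide after compound preincubation; score built on the fluorescence ratio of max minus min over baseline; more negative score means more quench and so TMEM16A activation or potentiation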
TMEM16A reconf – reconfirmed blocker of mouse TMEM16A calcium-activated chloride channel. HEK293 TMEM16A/YFP-H148Q, iodide quench fluorescence; ionomycin added to raise cell calcium. inhibition, % at 10 µM. shares compounds with TMEM16A inh. 39% of 2,300 active;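 active = mean duplicate percent inhibition, scaled so buffer wells are 0 and the reference blocker 100, over three buffer SD above buffer mean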
TMEM16A Ca cntr – calcium mobilization counter-screen hit for TMEM16A inhibitor series. 2% of 2,300 active. shares compounds with TMEM16A inh. calcium response (% of ionomycin), % at 10 µM. TMEM16A/YFP HEK293, Fluo4 calcium mobilization;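 active = duplicate-averaged calcium signal over 20% of the ionomycin maximum, relative to buffer baseline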;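 note: each well's signal is peak minus trough fluorescence divided by its pre-addition baseline; 0% = buffer wells and 100% = ionomycin wells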
Parental YFP cnt – acts in parental YFP-HEK293 cells lacking TMEM16A, counter-screen; shares compounds with TMEM16A inh; iodide YFP quench, ionomycin; YFP ratio F(max-min)/F0 at 10 µM; 2,300 tested, under 10 active; AID 652233;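 active = yellow fluorescent protein signal ratio exceeding the buffer control mean by over 5 SD of those controls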;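 note: ratio is mean of duplicate wells from kinetic YFP trace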
ClC-1 inh – blocks the rat ClC-1 voltage-dependent chloride channel; shares compounds with TMEM16A inh; AID 652236; ratio percent, % at 10 µM; 2,300 tested, under 10 active; CHO ClC-1-YFP, iodide influx fluorescence quench; iodide control reads 0, buffer control 100;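 active = duplicate-mean ratio percent above the mean of iodide-only control wells, which defines zero, plus 5 of their SD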;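 note: higher percent means stronger block of ClC-1 iodide influx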
* hit, by the source's call; i = inactive; . = no result given; ! = a repeat was not active. Shown are actives, neighbours in structure and some others; about 2.7% of the full set was active somewhere.

SMILES	IDE inh	TMEM16A inh	IDE cell activ	CHT inh	CHT allo act	ANO1 activ	TMEM16A reconf	TMEM16A Ca cntr	Parental YFP cnt	ClC-1 inh
CC(NC(=O)c1cccc(OC2CCN(C3CCN(C)CC3)CC2)c1)c1ccccc1 (centres undefined)	2	i	8	i	i	i	.	.	.	.
O=C(Nc1cccc(C(=O)N2CCN(Cc3ccccc3)CC2)c1)c1ccccc1	1	i	-7	i	i	i	.	.	.	.
O=C(NNC(=S)Nc1ccc(Br)cc1)c1ccc(N2CCOCC2)c([N+](=O)[O-])c1	8	i	-1	i	i	i	.	.	.	.
CCOC(=O)c1ccc(NC(=O)CCc2ccc(CC)o2)cc1	0	100*	-1	i	i	i	i	i	-1.1	-8
c1ccc(CNc2ncnc3ccccc23)cc1	1	25*!	-4	i	i	i	i	i	-1.2	-17
O=C(C1=C[C@@H](c2coc3ccccc3c2=O)C[C@@H](OCCCCO)O1)N1CCOCC1	-1	i	2	i	i	i	.	.	.	.
CCN1CCN(c2c(Cl)cccc2NC(=O)c2cccs2)CC1	9	i	1	i	i	i	.	.	.	.
N#CCSc1nnc(COc2ccccc2)n1-c1ccccc1	-4	25*	4	i	i	i	i	i	-1.1	6
Cc1cccc(Cn2c(Sc3nc(C)cs3)nc3c2c(=O)[nH]c(=O)n3C)c1	6	100*	3	i	i	i	i	i	-1	-12
CCN(CC)C(=O)c1sc2nc(-c3cccs3)cc(-c3ccc(Cl)cc3)c2c1N	1	i	-4	i	i	i	.	.	.	.
COCCNC(=O)c1ccc2c(=O)n(Cc3ccco3)c(SCC(=O)NC3CCCCC3)nc2c1	0	i	3	i	i	i	i	i	-1	-6
CN1/C(=C\C(=O)Nc2ccc(Cl)cc2)C(C)(C)c2ccccc21	-1	25*	3	i	i	i	i	i	-1.3	-10
CC(CCC(=O)O)C1CC[C@H]2C3CCC4CC(=O)CCC4(C)[C@H]3CC(=O)C12C (some centres undefined)	-1	i	3	i	i	i	.	.	.	.
Cc1cc2cc(CN(Cc3ccc4c(c3)OCO4)C(=O)c3cnccn3)c3nnnn3c2cc1C	0	i	3	i	i	i	.	.	.	.
CCC(=O)N1CCN(c2nnc(-c3ccccc3)c3ccccc23)CC1	-1	i	-1	i	i	i	.	.	.	.
C=C(C)C1CC=C(C)/C(=N/NC(=O)CNc2ccc(OCC)cc2)C1 (centres undefined)	5	25*	10	i	i	i	i	i	-1.1	0
O=C(Nc1ccc(S(=O)(=O)N2CCOCC2)cc1)c1ccc(CN2CCc3ccccc3C2)cc1	-3	100*	.	i	i	.	50%*	i	-1.1	-28
Cc1ccccc1Nc1nc(N)nc(COC(=O)[C@@H](NC(=O)c2c(F)cccc2F)C(C)C)n1	3	i	-3	i	i	i	.	.	.	.
C1CCC(C(CC2CCCCN2)C2CCCCC2)CC1 (centres undefined)	4	25*!	6	i	i	i	i	i	-1.1	-10
Cc1cc(S(=O)(=O)N2CCN(Cc3ccc4c(c3)OCO4)CC2)cc(C)c1N1CCCC1=O	1	100*	3	i	i	i	33%*	i	-1.1	-14
